Experimental data taken from article PMC11006913.
Numbering of substitutions follows the chain as printed.

Tests used:
Test in all cases: PBM; 200 nM protein, PBS
Conditions in all cases: dsDNA, one strand shown
SIX6 [1] = molecular target: T1, SIX6 (Homo sapiens, UniProt O95475 114-200, L167I)
T1 sequence: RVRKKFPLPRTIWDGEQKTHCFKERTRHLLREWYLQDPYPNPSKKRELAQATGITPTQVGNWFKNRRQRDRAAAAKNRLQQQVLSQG

SIX6 [2] = molecular target: T2, SIX6 (Homo sapiens, UniProt O95475 114-200, L143V)
T2 sequence: T1 sequence with L30V, I54L

SIX6 [3] = molecular target: T3, SIX6 (Homo sapiens, UniProt O95475 114-200, H141N)
T3 sequence: T1 sequence with H28N, I54L

SIX6 [4] = molecular target: T4, SIX6 (Homo sapiens, UniProt O95475 114-200, T165P)
T4 sequence: T1 sequence with T52P, I54L

SIX6 [5] = molecular target: T5, SIX6 (Homo sapiens, UniProt O95475 114-200, L167M)
T5 sequence: T1 sequence with I54M

SIX6 [6] = molecular target: T6, SIX6 (Homo sapiens, UniProt O95475 114-200, L143M)
T6 sequence: T1 sequence with L30M, I54L

SIX6 [7] = molecular target: T7, SIX6 (Homo sapiens, UniProt O95475 114-200, L143I)
T7 sequence: T1 sequence with L30I, I54L

SIX6 [8] = molecular target: T8, SIX6 (Homo sapiens, UniProt O95475 114-200, T165G)
T8 sequence: T1 sequence with T52G, I54L

SIX6 [9] = molecular target: T9, SIX6 (Homo sapiens, UniProt O95475 114-200, T139Q)
T9 sequence: T1 sequence with T26Q, I54L

SIX6 [10] = molecular target: T10, SIX6 (Homo sapiens, UniProt O95475 114-200, T165A)
T10 sequence: T1 sequence with T52A, I54L

SIX6 [11] = molecular target: T11, SIX6 (Homo sapiens, UniProt O95475 114-200, L167V)
T11 sequence: T1 sequence with I54V

SIX6 [12] = molecular target: T12, SIX6 (Homo sapiens, UniProt O95475 114-200)
T12 sequence: T1 sequence with I54L

SIX6 [13] = molecular target: T13, SIX6 (Homo sapiens, UniProt O95475 114-200, T165I)
T13 sequence: T1 sequence with T52I, I54L

HOXA2 [14] = molecular target: HOXA2 (Homo sapiens, UniProt O43364 129-215, R185T)
Chain of HOXA2 (Homo sapiens, UniProt O43364 129-215, R185T) (O43364 129-215 R185T): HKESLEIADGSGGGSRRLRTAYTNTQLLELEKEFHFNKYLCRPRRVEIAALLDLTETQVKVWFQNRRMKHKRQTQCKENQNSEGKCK

HOXA2 [15] = molecular target: HOXA2 (Homo sapiens, UniProt O43364 129-215, R185K)
Chain of HOXA2 (Homo sapiens, UniProt O43364 129-215, R185K) (O43364 129-215 R185K): as the sequence (O43364 129-215 R185T) above, with T57K counted along it

HOXA2 [16] = molecular target: HOXA2 (Homo sapiens, UniProt O43364 129-215, Y150S)
Chain of HOXA2 (Homo sapiens, UniProt O43364 129-215, Y150S) (O43364 129-215 Y150S): as the sequence (O43364 129-215 R185T) above, with Y22S, T57R counted along it

HOXA2 [17] = molecular target: HOXA2 (Homo sapiens, UniProt O43364 129-215)
Chain of HOXA2 (Homo sapiens, UniProt O43364 129-215) (O43364 129-215): as the sequence (O43364 129-215 R185T) above, with T57R counted along it

Row | Sequence | binding signal (SIX6 [1]) | binding signal (SIX6 [2]) | binding signal (SIX6 [3]) | binding signal (SIX6 [4]) | binding signal (SIX6 [5]) | binding signal (SIX6 [6]) | binding signal (SIX6 [7]) | binding signal (SIX6 [8]) | binding signal (SIX6 [9]) | binding signal (SIX6 [10]) | binding signal (SIX6 [11]) | binding signal (SIX6 [12]) | binding signal (SIX6 [13]) | binding signal (HOXA2 [14]) | binding signal (HOXA2 [15]) | binding signal (HOXA2 [16]) | binding signal (HOXA2 [17])
1 | CAGCGCCG | 8.83 upbm affinity estimate (log intensity, higher = more binding, comparable within an allelic series) | 8.75 upbm affinity estimate (log intensity, higher = more binding, comparable within an allelic series) | 8.78 upbm affinity estimate (log intensity, higher = more binding, comparable within an allelic series) | 8.87 upbm affinity estimate (log intensity, higher = more binding, comparable within an allelic series) | 8.78 upbm affinity estimate (log intensity, higher = more binding, comparable within an allelic series) | 8.76 upbm affinity estimate (log intensity, higher = more binding, comparable within an allelic series) | 8.8 upbm affinity estimate (log intensity, higher = more binding, comparable within an allelic series) | 8.83 upbm affinity estimate (log intensity, higher = more binding, comparable within an allelic series) | 8.77 upbm affinity estimate (log intensity, higher = more binding, comparable within an allelic series) | 8.74 upbm affinity estimate (log intensity, higher = more binding, comparable within an allelic series) | 8.79 upbm affinity estimate (log intensity, higher = more binding, comparable within an allelic series) | 8.78 upbm affinity estimate (log intensity, higher = more binding, comparable within an allelic series) | 8.74 upbm affinity estimate (log intensity, higher = more binding, comparable within an allelic series) | – | – | – | –
2 | GTATCATA | 11.5 upbm affinity estimate (log intensity, higher = more binding, comparable within an allelic series) | 10.5 upbm affinity estimate (log intensity, higher = more binding, comparable within an allelic series) | 11.5 upbm affinity estimate (log intensity, higher = more binding, comparable within an allelic series) | 9.93 upbm affinity estimate (log intensity, higher = more binding, comparable within an allelic series) | 10.8 upbm affinity estimate (log intensity, higher = more binding, comparable within an allelic series) | 11.2 upbm affinity estimate (log intensity, higher = more binding, comparable within an allelic series) | 10.6 upbm affinity estimate (log intensity, higher = more binding, comparable within an allelic series) | 11.5 upbm affinity estimate (log intensity, higher = more binding, comparable within an allelic series) | 11.3 upbm affinity estimate (log intensity, higher = more binding, comparable within an allelic series) | 11.4 upbm affinity estimate (log intensity, higher = more binding, comparable within an allelic series) | 11.3 upbm affinity estimate (log intensity, higher = more binding, comparable within an allelic series) | 11.2 upbm affinity estimate (log intensity, higher = more binding, comparable within an allelic series) | 11.3 upbm affinity estimate (log intensity, higher = more binding, comparable within an allelic series) | – | – | – | –
3 | CTGGCCCA | 8.9 upbm affinity estimate (log intensity, higher = more binding, comparable within an allelic series) | 8.81 upbm affinity estimate (log intensity, higher = more binding, comparable within an allelic series) | 8.95 upbm affinity estimate (log intensity, higher = more binding, comparable within an allelic series) | 8.96 upbm affinity estimate (log intensity, higher = more binding, comparable within an allelic series) | 8.89 upbm affinity estimate (log intensity, higher = more binding, comparable within an allelic series) | 8.86 upbm affinity estimate (log intensity, higher = more binding, comparable within an allelic series) | 8.87 upbm affinity estimate (log intensity, higher = more binding, comparable within an allelic series) | 8.92 upbm affinity estimate (log intensity, higher = more binding, comparable within an allelic series) | 8.93 upbm affinity estimate (log intensity, higher = more binding, comparable within an allelic series) | 8.92 upbm affinity estimate (log intensity, higher = more binding, comparable within an allelic series) | 8.88 upbm affinity estimate (log intensity, higher = more binding, comparable within an allelic series) | 8.94 upbm affinity estimate (log intensity, higher = more binding, comparable within an allelic series) | 8.95 upbm affinity estimate (log intensity, higher = more binding, comparable within an allelic series) | 7.24 upbm affinity estimate (log intensity, higher = more binding, comparable within an allelic series) | 10.3 upbm affinity estimate (log intensity, higher = more binding, comparable within an allelic series) | 10.4 upbm affinity estimate (log intensity, higher = more binding, comparable within an allelic series) | 7.1 upbm affinity estimate (log intensity, higher = more binding, comparable within an allelic series)
4 | CCAGACGG | 8.98 upbm affinity estimate (log intensity, higher = more binding, comparable within an allelic series) | 8.84 upbm affinity estimate (log intensity, higher = more binding, comparable within an allelic series) | 8.93 upbm affinity estimate (log intensity, higher = more binding, comparable within an allelic series) | 8.91 upbm affinity estimate (log intensity, higher = more binding, comparable within an allelic series) | 9.05 upbm affinity estimate (log intensity, higher = more binding, comparable within an allelic series) | 9.07 upbm affinity estimate (log intensity, higher = more binding, comparable within an allelic series) | 8.95 upbm affinity estimate (log intensity, higher = more binding, comparable within an allelic series) | 9.01 upbm affinity estimate (log intensity, higher = more binding, comparable within an allelic series) | 9.12 upbm affinity estimate (log intensity, higher = more binding, comparable within an allelic series) | 8.94 upbm affinity estimate (log intensity, higher = more binding, comparable within an allelic series) | 9.01 upbm affinity estimate (log intensity, higher = more binding, comparable within an allelic series) | 9.03 upbm affinity estimate (log intensity, higher = more binding, comparable within an allelic series) | 9.05 upbm affinity estimate (log intensity, higher = more binding, comparable within an allelic series) | – | – | – | –
5 | CCCTCGGC | 9.06 upbm affinity estimate (log intensity, higher = more binding, comparable within an allelic series) | 8.91 upbm affinity estimate (log intensity, higher = more binding, comparable within an allelic series) | 9.09 upbm affinity estimate (log intensity, higher = more binding, comparable within an allelic series) | 8.86 upbm affinity estimate (log intensity, higher = more binding, comparable within an allelic series) | 9.04 upbm affinity estimate (log intensity, higher = more binding, comparable within an allelic series) | 9.07 upbm affinity estimate (log intensity, higher = more binding, comparable within an allelic series) | 8.97 upbm affinity estimate (log intensity, higher = more binding, comparable within an allelic series) | 9.07 upbm affinity estimate (log intensity, higher = more binding, comparable within an allelic series) | 9.11 upbm affinity estimate (log intensity, higher = more binding, comparable within an allelic series) | 8.99 upbm affinity estimate (log intensity, higher = more binding, comparable within an allelic series) | 8.92 upbm affinity estimate (log intensity, higher = more binding, comparable within an allelic series) | 9.04 upbm affinity estimate (log intensity, higher = more binding, comparable within an allelic series) | 9.03 upbm affinity estimate (log intensity, higher = more binding, comparable within an allelic series) | – | – | – | –
6 | GCACGCCC | 8.91 upbm affinity estimate (log intensity, higher = more binding, comparable within an allelic series) | 8.8 upbm affinity estimate (log intensity, higher = more binding, comparable within an allelic series) | 8.92 upbm affinity estimate (log intensity, higher = more binding, comparable within an allelic series) | 8.82 upbm affinity estimate (log intensity, higher = more binding, comparable within an allelic series) | 8.88 upbm affinity estimate (log intensity, higher = more binding, comparable within an allelic series) | 8.84 upbm affinity estimate (log intensity, higher = more binding, comparable within an allelic series) | 8.88 upbm affinity estimate (log intensity, higher = more binding, comparable within an allelic series) | 8.97 upbm affinity estimate (log intensity, higher = more binding, comparable within an allelic series) | 8.92 upbm affinity estimate (log intensity, higher = more binding, comparable within an allelic series) | 8.91 upbm affinity estimate (log intensity, higher = more binding, comparable within an allelic series) | 8.87 upbm affinity estimate (log intensity, higher = more binding, comparable within an allelic series) | 8.94 upbm affinity estimate (log intensity, higher = more binding, comparable within an allelic series) | 8.8 upbm affinity estimate (log intensity, higher = more binding, comparable within an allelic series) | – | – | – | –
